# Measured values taken from PubChem BioAssay AID1445 (SRMLSC, 2008).
# Screen size: about 220,000 compounds; about 910 (0.41%) were called active.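 How the source made its calls: active means primary inhibition above the hit cutoff, then over 50% inhibition at one or more dose response concentrations (cut at about 23% in these data, passing the limit was not always enough); inconclusive means conflicting primary data, or primary hits not chosen for dose response; inactive means low primary inhibition, or under 50% at every dose.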 What follows is part of a selection rich in actives, with near analogues and random picks from the rest. Entries with a potency or affinity are not part of this list.
# Target: Aminopeptidase N (Plasmodium falciparum (isolate 3D7)) (UniProt O96935)
# Test: malaria alanyl aminopeptidase activity blockers – biochemical, fluorogenic H-Leu-NHMec substrate, 1536-well (AID 1445);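 further: plate controls were DMSO full reaction for no effect and no enzyme background for full effect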
# Conditions: recombinant M1AAP, H-Leu-NHMec fluorogenic kinetic assay; at 30 µM, active compounds read high unless noted
# Chain of Aminopeptidase N (Plasmodium falciparum (isolate 3D7)) (O96935 whole entry, looked up): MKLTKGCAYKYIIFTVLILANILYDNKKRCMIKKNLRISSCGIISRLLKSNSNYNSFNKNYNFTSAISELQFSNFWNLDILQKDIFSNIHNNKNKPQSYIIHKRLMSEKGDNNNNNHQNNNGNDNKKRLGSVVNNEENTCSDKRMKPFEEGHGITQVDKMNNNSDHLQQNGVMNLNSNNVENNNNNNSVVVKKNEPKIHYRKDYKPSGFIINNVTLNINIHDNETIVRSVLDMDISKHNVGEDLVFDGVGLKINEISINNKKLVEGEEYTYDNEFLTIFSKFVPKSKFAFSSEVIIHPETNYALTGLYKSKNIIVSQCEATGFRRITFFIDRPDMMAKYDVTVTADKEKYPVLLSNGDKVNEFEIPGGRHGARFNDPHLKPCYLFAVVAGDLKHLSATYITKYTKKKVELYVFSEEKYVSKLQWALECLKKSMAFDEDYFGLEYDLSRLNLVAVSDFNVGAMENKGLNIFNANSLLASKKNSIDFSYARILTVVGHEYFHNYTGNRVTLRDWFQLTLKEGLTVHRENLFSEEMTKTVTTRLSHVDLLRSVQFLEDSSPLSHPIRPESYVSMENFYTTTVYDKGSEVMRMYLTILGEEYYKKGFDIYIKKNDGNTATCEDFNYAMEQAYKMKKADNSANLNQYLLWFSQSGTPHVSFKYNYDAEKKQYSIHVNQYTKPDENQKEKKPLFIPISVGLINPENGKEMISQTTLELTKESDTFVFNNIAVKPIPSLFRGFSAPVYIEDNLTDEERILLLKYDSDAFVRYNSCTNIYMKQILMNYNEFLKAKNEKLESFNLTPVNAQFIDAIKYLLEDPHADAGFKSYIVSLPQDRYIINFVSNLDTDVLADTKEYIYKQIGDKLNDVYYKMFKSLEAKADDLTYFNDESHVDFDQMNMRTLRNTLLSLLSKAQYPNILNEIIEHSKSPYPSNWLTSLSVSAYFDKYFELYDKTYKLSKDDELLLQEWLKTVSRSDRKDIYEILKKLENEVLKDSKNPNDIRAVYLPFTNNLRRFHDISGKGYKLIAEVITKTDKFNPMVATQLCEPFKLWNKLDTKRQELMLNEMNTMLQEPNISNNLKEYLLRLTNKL
row,Compound,inhibition
1,COc1ccc(C)cc1-n1nnnc1SC/C(O)=C(\C#N)c1nc2ccccc2[nH]1,-0.98% (inactive)
2,COc1ccccc1C1CC(c2c(-c3ccccc3)c3cc(Cl)ccc3[nH]c2=O)=NN1S(C)(=O)=O (stereo unspecified),33.3% (inactive)
3,Cc1ccc(C(=O)NC2CCN(CC(=O)NCc3cccs3)CC2)cc1,15.8% (inactive)
4,NC(=S)Nc1nc2ccccc2[nH]c1=O,23.5% (active)
5,Cc1cccc(C)c1NC(=O)c1sc(Cl)nc1C,-2.07% (inactive)
6,O=C(CCn1nnc2ccccc2c1=O)N[C@@H](Cc1c[nH]c2ccccc12)C(=O)O,9% (inactive)
7,CC1(C)COC(c2coc3ccccc3c2=O)OC1,2.08% (inactive)
8,O=C(Nc1nc2ccccc2[nH]1)c1ccc(Br)o1,0.56% (inactive)
9,Nc1cccc(-c2nc3ccc(N)cc3s2)c1,8.49% (inactive)
10,O=C(CCN1C(=O)/C(=C/c2ccc(F)cc2)SC1=S)NNC(=O)c1ccncc1,-9.67% (inactive)
11,CCOC(=O)NC(=O)/C(C#N)=N\Nc1cccc(Cl)c1,1.92% (inactive)
12,CCc1cc(=O)oc2cc(C)cc(OCc3nn[nH]n3)c12,9.2% (inactive)
13,Cc1nc2sc(C(c3ccc(C(C)C)cc3)N3CCN(CCO)CC3)c(O)n2n1 (stereo unspecified),1.32% (inactive)
14,CC(NC(=O)c1ccccc1Cl)C(=O)O (stereo unspecified),-7.3% (inactive)
15,COc1ccc(NC(=S)NCc2ccccn2)cc1OC,10.7% (inactive)
16,CCNc1c([N+](=O)[O-])c(=O)oc2ccccc12,7.91% (inactive)
17,Cc1ccc(C(=O)Nc2ccccc2-c2ccccc2)o1,5.46% (inactive)
18,O=C1CS/C(=C/C(=O)c2ccccc2)N1,25.3% (active)
19,COc1cc(OC)c(NS(=O)(=O)c2cc(C(=O)OC(C)C(=O)NC3CC3)c(Cl)cc2Cl)cc1Cl (stereo unspecified),10% (inactive)
20,COc1ccc(OC)c(C(=O)c2c(C)oc3cc([N+](=O)[O-])c(O)c([N+](=O)[O-])c23)c1,7.96% (inactive)
21,C=CCn1c(=N)c(C(=O)NCCCOC)cc2c(=O)n3cc(C)ccc3nc21,4.34% (inactive)

row,Compound,inhibition
1,CC12CC(NC(=O)N1Cc1ccccc1)c1ccccc1O2 (stereo unspecified),25.3% (active)
2,COc1ccccc1C(=O)NN1C(=O)/C(=C/c2cccn2C)SC1=S,15.2% (inactive)
3,CC(C)C(=O)NC(=S)Nc1ccc(S(=O)(=O)Nc2nccs2)cc1,2.01% (inactive)
4,NC(=O)C(=O)N/N=C/c1c(F)c(F)c(F)c(F)c1F,13.6% (inactive)
5,O=C(Nc1ccc(-n2cnnn2)cc1)C1CCCN1C(=O)NC1CCCCC1 (stereo unspecified),3.93% (inactive)
6,Cc1ccccc1NC(=O)N1CCc2ccccc2C1,1.94% (inactive)
7,COC(=O)/C(C#N)=C/c1ccc(-c2ccc(S(N)(=O)=O)cc2)o1,-5.9% (inactive)
8,COc1cccc(NC(=O)C2CCCN(S(=O)(=O)c3cccc4cccnc34)C2)c1 (stereo unspecified),4.01% (inactive)
9,Cc1cc(C)nc(NC(=O)/C=C/c2ccc3c(c2)OCO3)c1,4.5% (inactive)
10,CCc1ccc(OCC(=O)NC(NC(=S)Nc2ccc(C)cc2C)C(Cl)(Cl)Cl)cc1 (stereo unspecified),1.79% (inactive)
11,O=C(CO/N=C/c1c(Cl)cccc1Cl)NNC(=O)c1cccc(Cl)c1,0.37% (inactive)
12,COC(=O)c1cc(=O)n(Cc2ccc3c(c2)OCO3)c(=Nc2ccc(F)cc2)s1,15.5% (inactive)
13,Cc1nnc(SCC(=O)N2CCN(C(=O)c3ccco3)CC2)n1-c1ccccc1,-1.57% (inactive)
14,N#C/C(=C\c1ccccc1OCc1ccc(C(=O)O)cc1)c1ccccc1,-6.55% (inactive)
15,COc1ccc(/C(N)=N/OC(=O)c2ccc3c(c2)OCO3)cc1OC,1.74% (inactive)
16,CCOC(=O)C1CCCN(CC(=O)c2c[nH]c3ccc(C)cc23)C1 (stereo unspecified),5.27% (inactive)
17,O=C(NCc1ccccc1)c1nc2ccccc2s1,1.19% (inactive)
18,CN(CC(=O)NC1CCCCC1)S(=O)(=O)c1ccc(Cl)cc1,-0.77% (inactive)
19,CCCCCCn1c(N2CCC(C(N)=O)CC2)nc2c1c(=O)[nH]c(=O)n2C,-0.78% (inactive)
20,COc1cccc2[nH]c3c(=O)n(CCCN4CCOCC4)cnc3c12,4.76% (inactive)
21,COc1ccc(N=Cc2cc(Cc3ccccc3Cl)cc([N+](=O)[O-])c2O)cc1OC,10.4% (inactive)

row,Compound,inhibition
1,COC(=O)C1=C(N)Oc2cc(C)n(CC3CCCO3)c(=O)c2C1c1ccc(Cl)cc1 (stereo unspecified),10.9% (inactive)
2,O=C(N/N=C/c1ccccc1C(=O)O)c1ccccc1Br,-4.66% (inactive)
3,N#C/C(=C\c1ccc(O)cc1)c1nc2ccccc2o1,7.39% (inactive)
4,CCN(C1=NS(=O)(=O)c2ccccc21)N(CC)S(=O)(=O)c1ccc(C)cc1,-4.7% (inactive)
5,Nc1nc(CSc2ncccn2)nc(Nc2ccccc2)n1,-3.84% (inactive)
6,CSCCC(C(=O)Nc1ccc2c(c1)OCO2)N1C(=O)c2ccccc2C1=O (stereo unspecified),4.81% (inactive)
7,COC(=O)c1cc(Br)c(N)cc1OC,-6.6% (inactive)
8,O=C(O)CCC(=O)OC1CC2CCC1C2 (stereo unspecified),-3.14% (inactive)
9,N#C/C(=C\c1cn[nH]c1-c1ccccc1)C(=O)NC1CCCCCC1,9.74% (inactive)
10,O=C(O)CSc1nnc(-c2ccccc2O)n1Cc1ccccc1,6.98% (inactive)
11,CCCn1c2c(c(O)c(C(=O)Nc3ncccc3O)c1=O)CCCC2,25.1% (active)
12,Cc1ccc(-c2nc(SCC(=O)NCCN3C(=O)CSC3=O)[nH]c2-c2ccc(C)cc2)cc1,-5.28% (inactive)
13,Clc1ccc(-c2nc(-c3cc4cc(Cl)ccc4o3)cs2)cc1,2.11% (inactive)
14,COc1cc2c(cc1NC(=O)c1cc(-c3ccncc3)nc3ccc(C)cc13)oc1ccccc12,0.05% (inactive)
15,Cc1ccc(NC(=O)CN2C(=O)c3ccccc3C2=O)nc1,1.04% (inactive)
16,O=C(COC(=O)c1cccs1)NC1CCCCC1,4.47% (inactive)
17,COc1ccc(Nc2cc(Cl)nc(N)n2)cc1,4.08% (inactive)
18,COCC(=O)N(Cc1cc2cc(OC)ccc2[nH]c1=O)c1ccccc1,7% (inactive)
19,Nc1nonc1-c1nc2ccccc2n1CC(=O)N/N=C\c1ccc(-c2ccc(Cl)cc2)o1,-0.3% (inactive)
